An excerpt weighted towards active compounds, which were near 6.1% of everything screened.
D1 ag – Allosteric Agonists of the Human D1 Dopamine Receptor: qHTS. 1% of 360,000 active. HEK293 T-REx D1 cells, calcium flux, agonist mode. D(1A) dopamine receptor (Homo sapiens), P21728. AID 504660, 2011. activation, % at 2 µM; in the data active means activation above about 30%
Target sequence (P21728 whole entry, looked up): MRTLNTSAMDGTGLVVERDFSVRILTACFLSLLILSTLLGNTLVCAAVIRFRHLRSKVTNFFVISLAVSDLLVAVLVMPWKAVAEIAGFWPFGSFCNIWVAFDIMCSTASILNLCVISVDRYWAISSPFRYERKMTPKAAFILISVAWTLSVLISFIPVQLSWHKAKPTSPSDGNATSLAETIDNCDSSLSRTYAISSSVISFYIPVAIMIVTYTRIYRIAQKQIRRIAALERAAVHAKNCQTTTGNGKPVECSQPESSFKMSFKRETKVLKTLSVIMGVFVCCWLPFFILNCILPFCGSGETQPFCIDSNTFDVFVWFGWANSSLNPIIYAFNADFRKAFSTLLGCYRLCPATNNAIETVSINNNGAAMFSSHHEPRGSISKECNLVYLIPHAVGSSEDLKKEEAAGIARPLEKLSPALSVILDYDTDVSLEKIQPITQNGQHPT
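Agonism was scored from calcium flux recorded over 180 s (1 read/s) after pintool compound addition, following a 10-cycle baseline. Cells were inducible force-coupled HEK293 TREx D1, plated overnight at 30 C and loaded with no-wash calcium dye.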
DRD3 antagonist – qHTS of D3 Dopamine Receptor Antagonist: qHTS; D(3) dopamine receptor (Homo sapiens), P35462; D3R cells, DiscoveRx beta-arrestin luminescence, antagonist mode; stronger effect = lower value; max response, negative = inhibition, %; 2.5% of 360,000 active; in the data active means max response below about -50%; inconclusive means no clear call, values can overlap the other calls
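Cells expressing the human receptor were seeded at 1500 cells/well, incubated overnight at 37 degrees C in 5% CO2, then exposed to library compounds with dopamine controls for 90 minutes at 37 degrees C before luminescent detection.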
D3 ag – qHTS of D3 Dopamine Receptor Agonist: qHTS; D3R DiscoveRx beta-arrestin cells, luminescence, 90 min; 0.58% of 410,000 active; AID 652048, 2013; max activation, %; D(3) dopamine receptor (Homo sapiens), P35462; in the data active means max activation above about 30%
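Agonist-mode cell screen: cells plated at 1500/well and incubated overnight at 37 °C, then exposed to library compounds for 90 min at 37 °C. Detection reagent was added for 30–60 min at room temperature, and luminescence was read.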
D1 potentiator – Potentiators of Human D1 Dopamine Receptor: qHTS; 0.036% of 360,000 active; potentiation, % at 10 µM; HEK293 TREx D1 cells, calcium flux, dopamine EC20 potentiation; D(1A) dopamine receptor (Homo sapiens), P21728; in the data active means potentiation above about 30%
D1 antag – Antagonist of Human D 1 Dopamine Receptor: qHTS | HEK293 TREx D1 cells, calcium flux, dopamine EC80; stronger effect = lower value | activity change, negative = inhibition, % at 10 µM | 3.2% of 360,000 active | D(1A) dopamine receptor (Homo sapiens), P21728; in the data active means activity change below about -30%
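Tetracycline-induced HEK293 Trex D1 cells, force-coupled to calcium, dye-loaded; compounds added and read 180 s, then EC80 dopamine added and calcium flux tracked kinetically another 180 s.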
Each line names hits and unclear results; the compound was inactive in the other large screens; ! = not active in a repeat.

CCC1=NN2C(=N)/C(=C\c3ccc(SCc4ccco4)o3)C(=O)N=C2S1	D1 ag 38
CC1Cc2cc(S(=O)(=O)NCc3ccccc3)ccc2N1C(=O)C1CC1 (centres undefined)	none
Cc1ccc(N2CCCn3c2nc2c3c(=O)n(CC(=O)OCc3ccccc3)c(=O)n2C)cc1C	D1 antag -46.1 (no result: DRD3 antagonist, D3 ag)
COc1ccc(-c2ccc(OC)cc2)cc1	DRD3 antagonist inconclusive
CN(C(=O)c1ccc2c(c1)N(Cc1ccccc1F)C(=O)c1ccccc1S2(=O)=O)C1CCCCC1	none (no result: DRD3 antagonist)
CCOc1ccc(N(C)S(=O)(=O)c2c(C(=O)N3CCC(C)CC3)c(C)n(C)c2C)cc1	none (no result: DRD3 antagonist)
O=C(CN(C(=O)CCC(=O)Nc1nccs1)C1CCCC1)NCc1ccc2c(c1)OCO2	none
COc1ccccc1Cc1c(-c2cccc(Br)c2)nc2ccc(Cl)cn12	DRD3 antagonist -50.1 (no result: D1 ag, D1 potentiator, D1 antag)
CC(C)NS(=O)(=O)c1ccc(NC(=S)NC(=O)c2cccc([N+](=O)[O-])c2)cc1	DRD3 antagonist -94
Cc1ccc(OCc2nnc(SCC(=O)N3c4ccccc4Sc4ccc(Cl)cc43)o2)cc1	D1 antag -32.2
Cc1cc(C(=O)NCCc2ccc(Cl)cc2)c2ccccc2n1	none (no result: D1 potentiator)
COc1cccc(CNC(=O)CN2C(=O)COc3ccc(S(=O)(=O)Nc4ccccc4)cc32)c1	none (no result: DRD3 antagonist)
COC(=O)c1c(NC(=O)c2ccc(Br)s2)sc2c1CCC2	D3 ag 30.2
CS(=O)(=O)c1ncc(Cl)c(C(=O)N2CCN(c3cccc(Cl)c3)CC2)n1	D1 antag -50 (no result: DRD3 antagonist)
Cc1ccc(NS(=O)(=O)c2cccc(C(=O)NC3CCN(Cc4ccccc4)CC3)c2)c(C)c1	DRD3 antagonist -97 (no result: D1 ag, D1 potentiator, D1 antag)
Nc1c(Cl)ncnc1Nc1ccc(C(=O)O)cc1	none (no result: D1 ag, D1 potentiator, D1 antag)
O=C1C(=O)N(c2ccccc2)C(c2ccccc2[N+](=O)[O-])/C1=C(\O)c1ccccc1 (centres undefined)	none
CCOC(=O)CNS(=O)(=O)c1ccc(S(=O)(=O)N2CCCC2)cc1	D1 antag -103.3
O=C(CSc1nc(C2CC2)nc2sc3c(c12)CCCC3)NCc1ccco1	DRD3 antagonist -112
O=C(CNC(=O)c1ccccc1)OCc1cc(=O)n2nc(C3CC3)sc2n1	none (no result: DRD3 antagonist)
CCOC(=O)c1ccc(NC(=O)c2ccc3c(c2)CCN3S(=O)(=O)c2ccc(Cl)cc2)cc1	none (no result: DRD3 antagonist)
Cc1cc(NC(=O)c2ccc(NC(=O)CCS(=O)(=O)c3cccs3)cc2)ccc1Br	D1 antag -38 (no result: DRD3 antagonist)
COc1cc(OC)c(NC(=O)c2csc(C)c2)cc1Cl	none
Cc1cc(NC(=O)/C=C/c2cccc(F)c2)n(-c2nc3ccccc3[nH]2)n1	none
Cc1ccc(CNc2nc3ccccc3n3cnnc23)cc1	D1 antag -37!
CC(C)(C)OC(=O)N1CCC(NC(=O)c2nc[nH]c2C(=O)N2CCN(c3ccccc3)CC2)CC1	D3 ag 51.4 (no result: D1 ag, D1 potentiator, D1 antag)
COc1ccc(C)cc1-n1nnnc1SCC(=O)Nc1cc(C)on1	D1 antag -51
O=C(Nc1c2c(nn1-c1ccc(F)cc1)CS(=O)(=O)C2)c1ccc(S(=O)(=O)N2CCOCC2)cc1	DRD3 antagonist -64.6
Cc1cc(C)nc(NC(=NCCc2c[nH]c3ccccc23)NC(=O)C(C)(C)C)n1	D1 antag -55
O=C(CSc1nnc(CNc2ccc(F)cc2)o1)OC1CCCCC1	D1 antag -30.8
COc1ccccc1NC(=O)Nc1ccccc1C(=O)NCCCN1CCOCC1	none
COC(=O)c1ccccc1NC(=O)CCS(=O)(=O)c1ccc(Br)s1	DRD3 antagonist -52
CCCCc1cc(=O)oc2cc(C)cc(OCC(=O)N3CCC(C(=O)O)CC3)c12	none
COc1ccc(N(Cc2ccccc2)S(=O)(=O)c2ccc(C)cc2)cc1	D1 antag -30.3
COc1cc(OC)cc(C2=Cc3ccccc3C(CC(=O)c3ccco3)N2c2ccc(-c3cccnc3)cc2)c1 (centres undefined)	none (no result: D1 ag, D1 potentiator, D1 antag)
Cc1ccc(C)c(N2CCN(CCCNC(=O)c3ccc4nc(CCc5ccccc5)oc4c3)CC2)c1	none (no result: DRD3 antagonist)
O=C(NC(c1ccccc1)c1ccsc1)C1CCN(Cc2ccc(Cl)c(Cl)c2)CC1 (centres undefined)	DRD3 antagonist -60.5 (no result: D1 ag, D1 potentiator, D1 antag)
CS(=O)(=O)N(CC(=O)NCCSCc1ccccc1)c1ccccc1Br	none
CCOC(=O)Cn1c(=N)n(Cc2ccc(C(C)(C)C)cc2)c2ccccc21	D1 ag 48 (no result: DRD3 antagonist)
Cc1cc(C)c2cc(N)c(Cl)nc2n1	none (no result: D1 ag, D1 potentiator, D1 antag)
COc1ccccc1OCCCOc1c(C)cc(C)cc1Br	none
CCCCc1nc2ccccc2c(NC(=O)CNC(C)(C)C)c1CCC	none
O=C(OC1CCCCC1=O)c1cccc(S(=O)(=O)N2CCCCC2)c1 (centres undefined)	none
CCOC(=O)C1CCN(Cc2ccc(OC)c(OCc3ccccc3)c2)CC1	DRD3 antagonist -65
O=C(Nc1ccc(NC(=O)c2cccnc2Cl)cc1)c1cccc(Cl)c1	none (no result: D1 potentiator)
Cc1ccc(Nc2nnc(-c3ccc(C)c(S(=O)(=O)N4CCN(C)CC4)c3)c3ccccc23)cc1	none (no result: DRD3 antagonist)
CCCCOC(=O)c1ccc(O)cc1	none
O=C(Nc1cccc2ccccc12)N(CCO)C1CCS(=O)(=O)C1 (centres undefined)	D1 antag -71.0
Cc1cccc(-c2nnc(NC(=O)c3ccc(Cl)cc3)o2)c1	D1 ag 57, DRD3 antagonist -97
O=C(Nc1ccc([N+](=O)[O-])cc1)Nc1ccc2c(c1)OCCO2	D1 ag 38.5, DRD3 antagonist inconclusive, D1 antag -40.9
COC(=O)C(C)Sc1nc2ccsc2c(=O)n1Cc1ccccc1 (centres undefined)	none
COc1cc2cc(Oc3ccc4ccc(=O)oc4c3)c(=O)oc2cc1OC(=O)/C=C/c1ccccc1	D1 antag -62
CC(/C=C\c1cccnc1)=C/C(=O)O	D1 antag -62!
CCCOc1ccc(/C=C/C(=O)Nc2ccc([N+](=O)[O-])cc2)cc1	D1 antag -43
COc1ccc(NC(=O)Cn2c(C)c3cnn(-c4ccccc4)c(=O)c3c2C)c(OC)c1	none (no result: DRD3 antagonist)
COc1ccc(/C=C2\Oc3cc(OC(=O)N4CCOCC4)ccc3C2=O)cc1	none
Cn1nnnc1SCCNCc1ccccc1OCc1ccccc1	none
COc1ccc(CCNCC(O)COc2cccc(Br)c2)cc1 (centres undefined)	D1 ag 30
N#Cc1nc(COc2ccccc2F)oc1NCCc1ccccc1	none
COc1ccc(NC(=O)CN(C)C2CCCCC2)cc1Cl	D1 antag -45

From PubChem
